Sampled rows, rich in hits. Any-hit rate of the full collection: about 7.5%.
NPC1 prom act – qHTS Assay for NPC1 Promoter Activators | Huh7 NPC1 promoter luciferase reporter, 24 h | Potency, µM (titrated, usually from 9.22 µM), inactives show at the top dose activation, actives largely listed as activators | 320,000 tested, 2.4% active; note: % of control where 0% means no effect; nearly all actives have a fitted effect of over 60% in size
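Stable NPC1-promoter luciferase Huh7 line; cpd (DMSO) 24 h, 37 °C, 5% CO2; Amplite luciferase reagent 10 min RT; luminescence readout. qHTS format.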
Rab9 promoter act – qHTS Assay for Rab9 Promoter Activators | Potency, µM (top dose mostly 9.22 µM), for inactives: at the top dose activation, negative = inhibition, actives largely listed as activators | Huh7 Rab9 promoter-luciferase reporter, luminescence, 24 h | 320,000 tested, 2.8% active; note: % of control where 0% means no effect; nearly all actives have a fitted effect of over 60% in size
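Luminescence read-out: Huh7 cells stably expressing Rab9-luciferase, treated 24 h with compound at 37 °C, then lysed with luciferase reagent for 10 min at ambient before reading.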
Luc counter – Counterscreen for Luciferase (Kinase-Glo TM) Inhibition | Kinase-Glo luciferase, ATP luminescence, 8 min | Potency, µM (titrated, usually from 38.3 µM), for inactives: at the top dose activity change, negative = inhibition, actives largely listed as inhibitors | 200,000 tested, 0.28% active; note: % is set by controls: 0 for no effect and ±100 for the full control effect; nearly all actives have a fitted effect of over 60% in size
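Light output from Kinase-Glo luciferase with luciferin and 10 uM ATP in 50 mM imidazole pH 7.2, KCl, MgCl2, Tween 20, BSA; compound pin-delivered, 8-min ambient incubation, then luminescence read.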
SMN2 splice enh – qHTS Assay for Enhancers of SMN2 Splice Variant Expression; HEK293 SMN2-luciferase splicing reporter, luminescence, 30-36 h; Potency, µM (top dose mostly 46.1 µM), for the others: at the top dose activity change, positive = activation, actives largely listed as activators; 210,000 tested, 2.8% active; AID 1458, 2008; note: % of control where 0% means no effect; nearly all actives have a fitted effect of over 55% in size
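qHTS luciferase splicing reporter: luminescence rises when SMN2 exon 7 is included in transfected HEK293 cells. Compound exposure lasted 30-36 h at 37C, with 4.5 mM final sodium butyrate as control, followed by a ONE-Glo read.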
ELG1 genotoxic – qHTS screen for small molecules that induce genotoxicity in human embryonic kidney (HEK293T) cells expressing luciferase-tagged ELG1. HEK293T ELG1-luciferase reporter, luminescence, 16 h. Potency, µM (highest dose often 46 µM), for the others: at the highest dose activity change, positive = activation, most hits filed as activators. 330,000 tested, 1.3% active; note: % of control where 0% means no effect; nearly all actives have a fitted effect of over 60% in size
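Screening used a luciferase reporter fused to human ELG1 in HEK293T cells. Luminescence was read on a CCD plate imager after 16 hr exposure and 30 min ONE-Glo incubation.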
FLuc modulator – qHTS profiling assay for firefly luciferase inhibitor/activator using purifed enzyme and Km concentrations of substrates (counterscreen for miR-21 project); AID 588342, 2011; 360,000 tested, 6.9% active; Luciferin 4-monooxygenase (Photinus pyralis), P08659; Potency, µM (highest dose often 57.5 µM), for inactives: at the highest dose activity change, negative = inhibition, hits mostly inhibitors; purified FLuc, Km substrates, luminescence inhibition;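 note: plate controls were vehicle for no effect and reference inhibitor for full effect; nearly all actives have a fitted effect of over 55% in size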
Target sequence (P08659 whole entry, looked up): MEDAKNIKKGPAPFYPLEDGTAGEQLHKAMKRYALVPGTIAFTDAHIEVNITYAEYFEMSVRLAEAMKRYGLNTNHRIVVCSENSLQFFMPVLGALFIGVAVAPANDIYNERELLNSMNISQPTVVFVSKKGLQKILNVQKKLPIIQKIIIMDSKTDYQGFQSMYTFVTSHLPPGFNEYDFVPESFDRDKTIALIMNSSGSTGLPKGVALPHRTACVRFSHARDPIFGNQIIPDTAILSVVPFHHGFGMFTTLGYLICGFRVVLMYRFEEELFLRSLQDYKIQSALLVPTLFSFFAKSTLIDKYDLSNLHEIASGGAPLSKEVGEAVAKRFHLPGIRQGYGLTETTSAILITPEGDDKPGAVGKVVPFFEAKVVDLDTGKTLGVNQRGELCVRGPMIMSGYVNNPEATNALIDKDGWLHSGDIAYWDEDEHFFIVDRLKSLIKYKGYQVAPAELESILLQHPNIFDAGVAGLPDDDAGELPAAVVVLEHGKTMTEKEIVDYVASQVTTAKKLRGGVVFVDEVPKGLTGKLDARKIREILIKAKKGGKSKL
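Biochemical qHTS of compounds, final roughly 60 µM downward over six points, against 10 nM purified firefly luciferase using Km concentrations of substrates (10 uM D-luciferin, 10 uM ATP) in Tris acetate pH 7.5 buffer; luminescence output.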
Numbers without * were called inactive; ? = inconclusive; . = no result given; ! = a repeat was not active; [ ] = another dose, or the depositor's remark. Calls come from the whole dose curve; as a rule, active = well fitted curve in the direction sought with a large enough effect; inconclusive = small, poorly fitted or top-dose-only effect, or another doubt; inactive = no such curve, though single readings can be large; an effect the other way counts as inactive or inconclusive. Potency is the fitted concentration of half-maximal effect.

SMILES | NPC1 prom act | Rab9 promoter act | Luc counter | SMN2 splice enh | ELG1 genotoxic | FLuc modulator
CC(C)(C)c1ccc(C(=O)NCc2ccccc2)cc1 | 23.4% | 6.31µM* | 2.9% | . | 16.9% | 10.7µM*
COc1ccc(NC(=O)C=C(C)C)cc1Cl | . | . | ? | 11.2µM* | . | 12µM*
Cc1cc(C(=O)Nc2ccc3c(c2)OCO3)no1 | -0.2% | 0.6% | . | . | -19.5% | -4.7%
CC(C)(C)c1ccc(-c2nc3[nH]c(=O)cc(NC(=O)c4ccco4)n3n2)cc1 | 3.98µM* | 1.12µM* | . | . | ? | 0.426µM*
Cc1cc(C(=O)NNC(=S)NC(=O)/C=C/c2ccccc2Cl)n[nH]1 | 8.8% | 6.0% | 1.8% | 2.0% | -3.3% | 23.9µM*
COC(=O)Cc1ccc(NC(=S)NCCO)cc1 | -2.0% | -4.2% | . | . | -4.7% | -1.4%
O=C(CN1C(=O)c2ccccc2S1(=O)=O)c1ccc(F)c(F)c1 | ? | ? | . | . | -1.7% | 10.7µM*
Fc1ccc(N2CCN(c3ncnc4[nH]ncc34)CC2)cc1 | . | . | . | . | . | -0.2%
O=S(=O)(c1ccccc1)N1CN(c2ccc(F)cc2F)c2nc3ccccc3nc21 | . | . | . | . | -0.1% | .
c1ccc(CNc2ncnc3c2cnn3-c2ccccc2)cc1 | -12.2% | 5.6% | . | . | ? | ?
Cc1ccc(/C=C/C(=O)Nc2ccc(S(N)(=O)=O)cc2)o1 | -0.9% | -2.4% | -2.9% | -5.1% | -0.8% | ?
CCOC(=O)Cc1c(C)nc2c(-c3ccccc3)c(C)[nH]n2c1=O | 2.1% | 1.9% | 1.3% | -17.1% | -2.9% | -11.7%
O=C(Nc1ccccc1C(=O)Nc1ccc(Br)cn1)c1ccccc1Cl | -4.0% | -8.0% | . | . | -3.0% | ?
COc1ccc(C(=O)N/N=C/c2cc3ccccc3[nH]c2=S)cc1 | 3.6% | 9.0% | -5.9% | -17.4% | 0.4% | ?
CS(=O)(=O)c1ccccc1-c1nc(-c2cccc(Cl)c2)no1 | -0.3% | ? | 5.1% | -12.8% | 7.2% | ?
COc1ccc(NC(=O)CCCOc2cc(=O)n(C)c3ccccc23)c(OC)c1 | . | . | . | 20.9% | . | 3.4%
COc1cc(NS(=O)(=O)c2ccc(NC(=O)C(C)Oc3ccc(Cl)cc3Cl)cc2)nc(OC)n1 (stereo not given) | . | . | . | -1.9% | . | ?
O=C(Nc1ccc(NC(=O)c2ccco2)nc1)c1ccco1 | 0.398µM* | 0.316µM* | -23.0% | 2.51µM* | 4.3% | 4.78µM*
COc1cc(C(=O)Oc2ccccc2/C=N/NC(=O)c2ccc(Cl)cc2Cl)cc(OC)c1OC | 3.55µM* | ? | 4.1% | ? | 15.0% | ?
Cc1nc(-c2cccc(N)c2)cs1 | 10.6% | -1.0% | 4.4% | 6.9% | 18.7% | -15.0%
C[Se]CCC(N)C(=O)O (stereo not given) | . | . | -6.4%[39.9 µM] | . | . | .
O=C1c2cccc3c(N4CCCCC4)ccc(c23)C(=O)N1CCO | ? | ? | 1.6% | 9.6% | ? | 15.1µM*
CCc1cc2c(c(CC)n1)CCC(=O)N2Cc1ccc(-c2ccccc2-c2nn[nH]n2)cc1 | . | . | 3.7% | . | . | .
Cc1cc2cc3c(cc2nc1SCC(=O)N1CCOCC1)OCO3 | -6.8% | 3.3% | . | . | 7.7% | 6.6%
COc1ccc2nc(C)cc(Nc3ccccc3O)c2c1 | 1.0% | -9.8% | -0.5% | . | -6.6% | -0.9%
SMILES | NPC1 prom act | Rab9 promoter act | Luc counter | SMN2 splice enh | ELG1 genotoxic | FLuc modulator
O=C(N/N=C/C=C/c1ccccc1)c1cccs1 | ? | 1.78µM* | 2.5% | ? | 8.9% | 15.1µM*
O=C(OCC(=O)c1ccc(Cl)s1)c1ccc(CO)cc1 | 0.2% | 0.0% | . | . | -1.0% | 21.3µM*
Cc1ccc(C(=O)CNc2cccc(Cl)c2)cc1 | 10.3% | ? | -3.9% | 3.2% | ? | 2.69µM*
O=C(/C=C/c1ccccc1)NC1CC2CCC1C2 (stereo not given) | 22.0% | 17.3% | -0.1% | ? | ? | 19µM*
CCn1c(SCC(=O)Nc2ccc(N3CCOCC3)c(Cl)c2)nnc1-c1ccc(N)cc1 | 1.6% | 1.7% | 1.0% | -16.3% | 2.5% | 13.5µM*
CCOc1ccc(N/C=C/C(=O)c2ccc(C)cc2)c([N+](=O)[O-])c1 | 1.41µM* | ? | -27.4% | ? | ? | 1.35µM*
COc1ccccc1N1CCN(C(=O)CCCn2nc(C)c([N+](=O)[O-])c2C)CC1 | -2.6% | 1.6% | 1.1% | -7.5% | -3.8% | 1.0%
CCCCCC(=O)/C=C/C=C\CCCCCCCC(=O)O | . | . | 0.1% | -7.1% | . | .
CCN(CC)S(=O)(=O)c1cccc(NC(=O)CNc2cccc(S(=O)(=O)N3CCOCC3)c2)c1 | -28.0% | -40.4% | . | . | -3.8% | -1.2%
C=CCNC(=S)NNC(=O)COc1ccc(Br)cc1 | 2.8% | -4.1% | -0.2% | 1.5% | 0.0% | -17.2%
O=C1c2ccccc2-c2nc3ccccc3n21 | 30.0% | ? | . | . | 11.0% | 15.1µM*
CCOC(=O)CSc1nc(N)c2c3c(sc2n1)CCCC3 | 5.6% | 2.1% | -0.8% | -5.0% | 23.1% | 9.53µM*
COc1ccccc1C(=O)NNC(=O)c1cccc(O)c1 | ? | ? | . | . | ? | 12µM*
CN(C)S(=O)(=O)c1cccc(NC(=S)NC23CC4CC(CC(C4)C2)C3)c1 | -1.0% | -0.9% | . | . | -16.6% | 2.2%
CCOc1ccc(CCNC(=O)c2ccc(CS(=O)Cc3cccc(Cl)c3)o2)cc1 (stereo not given) | -4.4% | -1.0% | . | . | -4.4% | 16.9µM*
COc1cccc(/C=N/Nc2ncnc(N)c2[N+](=O)[O-])c1OC | 1.78µM* | 0.562µM* | -22.0% | 3.16µM* | ? | 4.78µM*
COc1ccc(NCc2nc3ccccc3n2C)cc1 | 1.78µM* | 2.24µM* | . | . | 5.17µM* | 10.7µM*
CCCN1CCC(=O)N([C@H](CSc2ccc(OC)cc2)CC(C)C)CC1 | ? | ? | . | . | ? | 15.1µM*
Cc1ccc(NC(=S)NNc2ccc([N+](=O)[O-])cc2S(=O)(=O)Nc2ccccc2C(=O)O)cc1C | -8.1% | -12.3% | -10.1% | -5.7% | 0.7% | ?
COc1ccc(/C=N/Nc2nncc3ccccc23)cc1 | 0.282µM* | 0.199µM* | 11.2µM* | 0.708µM* | 0.259µM* | 0.169µM*
O=C(NCCOc1ccccc1)c1cc2ccccc2o1 | . | . | -3.7% | 10µM* | . | 5.36µM*
Cc1nnc(NC(=O)c2ccc(S(=O)(=O)N3CCCCC3)cc2)s1 | . | . | . | . | 3.2% | .
